Structures are written as SMILES. A number with no mark means an inactive call.

For 35 compounds, z-score results are on record in PubChem BioAssay.

The assay is described as follows: osmotic lysis modulators in infected erythrocytes, primary screen, PSAC antagonist project, cell-based, P. falciparum Indochina, OD700, 3 h (AID 1156). The conditions noted are these: higher = more signal, called active from +8 up or from −8 down.
For `CC(C)Cc1ccc(CN2CC[C@@H](NC(=O)Nc3ccccc3)C2)cc1`, the z-score was 1.84.
The value for `CC(C)C[C@@H]1NC(=O)[C@@H]2C[C@H](C(=O)NCCCCN(C)C)[C@H](c3cccc(OCCO)c3)N2C1=O` was 0.931; that for `CC1CC/C=C\[C@H]2OC34C=CCN(C(C)C)C(=O)[C@H]3N(CCCCCCO)C(=O)[C@@H]4C2C(=O)O1` (stereo not given in full) was -0.987; that for `COc1ccc(CCNC(=O)[C@@]2(Sc3ccc(C)cc3)CC(=O)N(C3Cc4ccccc4C3)[C@@H]2c2ccc(CO)cc2)cc1` was -0.0174.
For the compound `COc1ccc(-c2nc(-c3ccccc3)c3c(c2C)CO[Si]3(C(C)C)C(C)C)cn1`, the z-score is -0.566.
The value for `CCCC[C@@H]1C[C@H]1[C@@H](NC(=O)c1cccs1)c1ccc(C(F)(F)F)cc1` was 0.247; that for `CN1C(=O)C2C=CC(C(O)c3ccc(F)cc3)N(Nc3ccccc3)C2C1=O` (stereo not given) was 1.45.
For the compound `OCC1CC(c2ccccc2)=NO1` (stereo not given), the z-score was -0.182.
For `COC1OC[C@]2(C)[C@H]3C4=C(CN2C(=O)OC(C)(C)C)[C@H](C)C(CO)C(CO)C4CC[C@@H]13` (stereo not given in full), the z-score was 0.394.
The value for `NCCCCCCNC(=O)[C@@H]1C[C@@H]2C(=O)N[C@@H](CCCCN)C(=O)N2[C@@H]1c1cccc(OCCO)c1` was -0.147; that for `CCOC(=O)C1=C[C@@H](c2ccccc2)N(S(=O)(=O)c2ccc(C)cc2)[C@H]1c1ccccc1Cl` was -0.0415; that for `CCOc1cc(C(O)C2C=CC3C(=O)N(c4ccccc4)C(=O)C3N2Nc2ccc(C#N)cc2)ccc1O` (stereo not given) was 0.743.
On to `CCCCCCCCCCC(O)C1C=CC2C(=O)N(C)C(=O)C2N1NC(=O)OC(C)(C)C` (stereo not given), for which the z-score was -1.28.
The value for `NCCCCCNC(=O)[C@@H]1C[C@@H]2C(=O)NCC(=O)N2[C@@H]1c1cccc(OCCO)c1` was -0.874.
The value for `[N-]=[N+]=NCc1ccccc1[C@H]1OC(c2ccc(OCCCO)cc2)=N[C@@]1(CCS(=O)(=O)c1ccccc1)C(=O)N1CCCCC1` was 3.2.
The value for `CCOC(=O)C[C@H]1[C@H](OC(=O)c2ccccc2-c2ccccc2)[C@@H](NC(=O)c2ccc(-c3ccccc3)cc2)c2cc(OCCCO)ccc2N1C(=O)c1ccc2ccccc2n1` was -0.708; that for `CCCCCCc1nc(C2CC2)cc2c1[Si](C(C)C)(C(C)C)OC2` was 0.981; that for `O=C1C[C@@](C(=O)NCCN2CCOCC2)(c2ccc([N+](=O)[O-])cc2)[C@@H](c2ccc(CO)cc2I)N1C1CCCCC1` was 2.94.
Regarding `COC(=O)[C@@]1(Cc2ccc(OC)cc2)[C@H]2c3cc(C(=O)N4CCCC4)n(Cc4c(-c5ccccc5)noc4C)c3C[C@H]2CN1C(=O)c1ccccc1`, the z-score was -0.749.
Take `CC(C)(C)N1CC=CC23O[C@@H]4C=CCCOC(=O)C4[C@H]2C(=O)N(CCO)[C@@H]3C1=O` (stereo not given in full): the z-score is 1.28.
Consider `O=C1O[C@@H](c2ccccc2)[C@@H](c2ccccc2)N2[C@@H](c3ccccc3OCCO)[C@]3(C(=O)Nc4ccc(C#CCCO)cc43)[C@@H](C(=O)N3CCCCCCC3)[C@H]12`, for which the z-score was 0.352.
The value for `CO[C@]12C=C(Br)[C@@H](C[C@@H]1c1cccc(C)c1)[C@@]1(CO1)C2=O` was 0.442.
Consider `O=C1C2C=CC(C(O)c3ccccc3)N(Nc3ccccc3F)C2C(=O)N1c1ccccc1` (stereo not given), for which the z-score was 0.368.
The value for `CC[C@H]1C2=C3C(CC[C@H]4C(OCc5ccc(F)cc5C(F)(F)F)OC[C@](C)([C@@H]34)N(C(=O)OC(C)(C)C)C2)C(COC)C1COC` (stereo not given in full) was 0.337; that for `Cc1ccc(S[C@]2(C(=O)O)CC(=O)N(C3Cc4ccccc4C3)[C@@H]2c2ccc(CO)cc2)cc1` was 0.385; that for `COc1ccc(NC(=O)O[C@H]2[C@H](OC(=O)Nc3ccccc3)[C@@H](OC(=O)Nc3ccccc3)[C@@H](OC)O[C@@H]2CO)cc1` was 0.316.
The value for `CCCC[C@@H]1C[C@H]1[C@@H](NC(=O)Cc1ccccc1)c1ccc(-c2ccccc2)cc1` was 0.249; that for `N#Cc1ccc(NN2C(C(O)c3ccc(F)cc3)C=CC3C(=O)N(c4ccccc4)C(=O)C32)cc1` (stereo not given) was 1.36.
With `[N-]=[N+]=NCc1ccccc1C[C@]1(C(N)=O)N=C(c2ccc(OCCCO)cc2)O[C@H]1c1ccccc1`, the z-score is 0.0533.
The value for `COCCCNC(=O)[C@@]1(Cc2ccccc2N=[N+]=[N-])N=C(c2ccc(OCCCO)cc2)O[C@H]1c1ccccc1` was 1.28; that for `CN(C)CCCNC(=O)[C@@H]1c2ccccc2C(=O)N(Cc2ccccc2Cl)[C@H]1c1ccc(CO)cc1` was 1.68.
The value for `C=C(/C(=C/C[C@H](OC(=O)c1ccncc1)c1ccc(CO)o1)c1cc(C(=O)OC)ccc1OC)C(C)C` was 1.25; that for `C=CCC(OC(C)=O)[C@@H]1[C@@H](N(Cc2ccc(-c3cccc(C(F)(F)F)c3)o2)C(=O)c2ccc(-c3ccccc3)cc2)c2cc(OCCCO)ccc2N1C(=O)c1ccc2ccccc2n1` (stereo not given in full) was 0.0785.
Consider `CCCCN1CC=CC23O[C@@H]4/C=C\CCC(C)OC(=O)C4[C@H]2C(=O)N(C(CO)C(C)C)[C@@H]3C1=O` (stereo not given in full), for which the z-score is 0.826.
Consider `[N-]=[N+]=Nc1ccccc1[C@H]1OC(c2ccc(OCCCO)cc2)=N[C@@]1(Cc1ccccc1)C(=O)N1CCCCC1`, for which the z-score is 2.35.
